Source: PubChem BioAssay
For some of these results: Entries with a potency or affinity are not part of this list. Active and inactive are the calls of the source. Unless noted, how the calls were made is not given here.

Key:
[1] = antimalarial activity against Dd2 strain (AID 2302;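 active means growth inhibition above 50% at the single 2 µM test dose, taken to imply half-maximal potency below 2 µM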;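 further: 0% = DMSO untreated growth and 100% = chloroquine plus artemisinin killed control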); conditions: P. falciparum Dd2 in RBCs, LDH growth readout, 72 h; at 2 µM; hits give high values
[2] = HepG2 cytotoxicity, primary screen, cytotoxicity control for P. falciparum antimalarial project, cell-based, ATP luminescence (AID 2303;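 active means inhibition above 50%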;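 further: 0% = DMSO wells and 100% = digitonin-killed cells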); conditions: HepG2 viability, 24-48 h, at 10 µM, hits give high values
[3] = molecular target: L-lactate dehydrogenase (Plasmodium falciparum (isolate CDC / Honduras)) (UniProt Q27743); assay: PfLDH activity inhibition – cell lysate, 3D7 strain, counter-screen for P. falciparum growth inhibition project (AID 2304);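 further: 0% = vehicle and 100% = reference inhibitor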; conditions: P. falciparum 3D7 crude extract, LDH APAD/NBT absorbance; at 2 µM; hits give high values
[4] = inhibition of 3D7 malaria parasite growth – strain 3D7 (AID 2306);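 further: 0% = DMSO wells and 100% = chloroquine plus artemisinin control wells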; conditions: P. falciparum 3D7 erythrocytic growth, LDH absorbance, 72 h; at 2 µM; hits give high values
[5] = molecular target: Calcium-dependent protein kinase 1 (Plasmodium falciparum (isolate 3D7)) (UniProt P62344); assay: PfCDPK1 kinase inhibitors, biochemical, TCAMS library (AID 1159585; cut-off not given, nearly all actives have IC50 up to about 0.98 µM;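 further: inhibitors leave more ATP so luminescence rises with inhibition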); conditions: recombinant PfCDPK1, Kinase-Glo ATP depletion luminescence
[6] = molecular target: Plasmodium falciparum protein kinase 6 (PK6, PF3D7_1337100) (UniProt Q8IDW1); assay: PfPK6 kinase inhibitors, biochemical, TCAMS library (AID 1159586); conditions: recombinant PfPK6, Kinase-Glo ATP depletion luminescence
[7] = molecular target: Protein kinase 7 (PK7), Plasmodium falciparum 3D7 (PF3D7_0213400) (UniProt Q7YTF7); assay: inhibition of Plasmodium PK7 catalytic activity – biochemical, TCAMS antimalarial set, Kinase-Glo luminescence (AID 1159587); conditions: recombinant PfPK7, Kinase-Glo ATP depletion luminescence
[8] = molecular target: Calcium-dependent protein kinase 4 (Plasmodium falciparum (isolate 3D7)) (UniProt Q8IBS5); assay: PfCDPK4 kinase inhibitors, biochemical, TCAMS library (AID 1159588; cut-off not given, nearly all actives have IC50 up to about 0.91 µM); conditions: recombinant PfCDPK4, Kinase-Glo ATP depletion luminescence
Chain of Calcium-dependent protein kinase 4 (Plasmodium falciparum (isolate 3D7)) (Q8IBS5 whole entry, looked up): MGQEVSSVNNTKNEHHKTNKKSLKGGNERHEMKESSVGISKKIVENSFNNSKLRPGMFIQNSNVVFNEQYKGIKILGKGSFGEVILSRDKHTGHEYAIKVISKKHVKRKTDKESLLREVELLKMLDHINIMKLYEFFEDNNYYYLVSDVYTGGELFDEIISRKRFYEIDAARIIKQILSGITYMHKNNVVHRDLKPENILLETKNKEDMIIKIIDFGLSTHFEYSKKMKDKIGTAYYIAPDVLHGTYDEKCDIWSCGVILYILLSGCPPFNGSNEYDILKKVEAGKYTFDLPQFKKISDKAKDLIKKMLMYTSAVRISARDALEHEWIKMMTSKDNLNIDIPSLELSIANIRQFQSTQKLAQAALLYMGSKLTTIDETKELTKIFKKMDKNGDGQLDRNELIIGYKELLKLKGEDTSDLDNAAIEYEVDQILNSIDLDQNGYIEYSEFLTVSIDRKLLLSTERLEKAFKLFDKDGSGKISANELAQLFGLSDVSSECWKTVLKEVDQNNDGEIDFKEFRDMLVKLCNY

Chain of Plasmodium falciparum protein kinase 6 (PK6, PF3D7_1337100) (Q8IDW1 1-305): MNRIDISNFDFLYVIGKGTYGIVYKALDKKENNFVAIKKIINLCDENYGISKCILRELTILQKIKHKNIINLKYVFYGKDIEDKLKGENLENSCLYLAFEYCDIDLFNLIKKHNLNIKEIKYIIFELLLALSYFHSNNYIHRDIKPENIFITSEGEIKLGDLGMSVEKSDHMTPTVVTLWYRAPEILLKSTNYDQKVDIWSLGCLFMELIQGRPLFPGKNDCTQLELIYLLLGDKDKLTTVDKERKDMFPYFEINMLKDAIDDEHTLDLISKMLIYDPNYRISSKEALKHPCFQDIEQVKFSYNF
Chain of Protein kinase 7 (PK7), Plasmodium falciparum 3D7 (PF3D7_0213400) (Q7YTF7 1-343): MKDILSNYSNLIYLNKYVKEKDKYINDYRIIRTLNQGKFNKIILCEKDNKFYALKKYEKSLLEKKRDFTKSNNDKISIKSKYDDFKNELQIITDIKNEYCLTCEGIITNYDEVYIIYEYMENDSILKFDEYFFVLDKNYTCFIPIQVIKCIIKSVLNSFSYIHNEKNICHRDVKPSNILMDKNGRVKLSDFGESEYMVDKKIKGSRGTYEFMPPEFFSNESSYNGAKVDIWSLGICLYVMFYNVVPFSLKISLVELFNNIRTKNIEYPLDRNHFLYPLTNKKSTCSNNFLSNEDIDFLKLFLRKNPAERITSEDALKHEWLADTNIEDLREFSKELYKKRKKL
Chain of L-lactate dehydrogenase (Plasmodium falciparum (isolate CDC / Honduras)) (Q27743 whole entry, looked up): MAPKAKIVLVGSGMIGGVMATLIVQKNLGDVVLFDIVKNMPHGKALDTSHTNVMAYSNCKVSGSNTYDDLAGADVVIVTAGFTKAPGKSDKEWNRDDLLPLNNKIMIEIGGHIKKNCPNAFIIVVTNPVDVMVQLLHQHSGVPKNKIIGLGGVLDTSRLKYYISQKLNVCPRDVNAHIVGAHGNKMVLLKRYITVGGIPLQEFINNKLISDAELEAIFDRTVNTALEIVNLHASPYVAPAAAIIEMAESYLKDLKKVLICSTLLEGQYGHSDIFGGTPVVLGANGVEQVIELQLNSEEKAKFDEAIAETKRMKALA
Chain of Calcium-dependent protein kinase 1 (Plasmodium falciparum (isolate 3D7)) (P62344 whole entry, looked up): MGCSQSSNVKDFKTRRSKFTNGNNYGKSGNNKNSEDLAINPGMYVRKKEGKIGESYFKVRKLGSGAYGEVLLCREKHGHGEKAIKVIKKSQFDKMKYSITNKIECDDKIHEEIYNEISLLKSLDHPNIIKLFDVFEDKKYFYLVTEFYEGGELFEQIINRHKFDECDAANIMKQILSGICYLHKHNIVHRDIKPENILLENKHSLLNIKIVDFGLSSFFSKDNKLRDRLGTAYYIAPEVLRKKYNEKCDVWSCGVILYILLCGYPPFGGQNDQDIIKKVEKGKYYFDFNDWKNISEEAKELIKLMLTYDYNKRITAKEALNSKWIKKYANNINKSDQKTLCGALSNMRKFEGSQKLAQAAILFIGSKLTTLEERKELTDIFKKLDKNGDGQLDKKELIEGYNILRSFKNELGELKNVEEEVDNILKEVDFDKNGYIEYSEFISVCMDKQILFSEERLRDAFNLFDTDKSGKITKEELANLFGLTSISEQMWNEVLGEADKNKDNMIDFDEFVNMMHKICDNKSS

COc1ccc2ncn(-c3ccc(C(N)=O)c(OCc4ccccc4C(F)(F)F)c3)c2c1
inactive: inhibition [2] 18% | inhibition [3] 3% | outcome [5] | outcome [6] | outcome [7] | outcome [8]
active: growth inhibition [1] 100% | growth inhibition [4] 98%

O=C(Nc1ccc(Oc2ccccc2)cc1)N(Cc1ccc(-c2ccc(CN3CCNCC3)cc2)cc1)C1CCN(Cc2ccccc2)CC1
inactive: inhibition [2] 31% | inhibition [3] -1% | outcome [5] | outcome [6] | outcome [7] | outcome [8]
active: growth inhibition [1] 73% | growth inhibition [4] 101%

O=C(NCc1ccc(F)cc1)Nc1ccc(-c2ccc(-c3nc4ccccc4[nH]3)cc2)cc1
active: growth inhibition [1] 98% | growth inhibition [4] 101%
inactive: inhibition [2] 43% | inhibition [3] 4% | outcome [5] | outcome [6] | outcome [7] | outcome [8]

COc1ccc(NC(=O)c2cccc(Br)c2)cc1N1CCN(CCCCCCCN2CCN(c3cc(NC(=O)c4cccc(Br)c4)ccc3OC)CC2)CC1
active: growth inhibition [1] 93% | inhibition [2] 97% | growth inhibition [4] 99%
inactive: inhibition [3] 0% | outcome [5] | outcome [6] | outcome [7] | outcome [8]

CCCCCCc1ncc(-c2cc3cc(O)c(-c4ccccc4)cc3oc2=O)s1
inactive: inhibition [2] 4% | inhibition [3] -8% | outcome [5] | outcome [6] | outcome [7] | outcome [8]
active: growth inhibition [1] 63% | growth inhibition [4] 90%

O=C(NCCCCN1CCC(c2ccc3c(c2OCC2COCO2)CCCC3)CC1)c1ccc(-c2ccc(C(F)(F)F)cc2)cc1 (stereo not given)
active: inhibition [2] 91% | growth inhibition [4] 99%
inactive: growth inhibition [1] 45% | inhibition [3] -2% | outcome [5] | outcome [6] | outcome [7] | outcome [8]

CC(CN1CCN(C)CC1)C(=O)Nc1ccc(-c2csc(-c3nc4ccccc4[nH]3)c2)cc1 (stereo not given)
inactive: growth inhibition [1] 26% | inhibition [2] 15% | inhibition [3] -4% | outcome [5] | outcome [6] | outcome [7] | outcome [8]
active: growth inhibition [4] 93%

CN1CCCc2ccc(NC(=O)C=Cc3ccc(-c4ccc(F)cc4F)o3)cc2C1
inactive: growth inhibition [1] 20% | inhibition [2] 8% | inhibition [3] -5% | outcome [5] | outcome [6] | outcome [7] | outcome [8]
active: growth inhibition [4] 98%

O=C(CCc1cnc[nH]1)Nc1ccc(-c2cccc(-c3nc4ccccc4[nH]3)c2)cc1
inactive: growth inhibition [1] 42% | inhibition [2] 12% | inhibition [3] 4% | outcome [5] | outcome [6] | outcome [7] | outcome [8]
active: growth inhibition [4] 101%

CC(C)c1ccc(NS(=O)(=O)c2cccc(C(=O)NC3CCN(CC4CCCCC4)CC3)c2)cc1
inactive: inhibition [3] 0% | outcome [5] | outcome [6] | outcome [7] | outcome [8]
active: growth inhibition [1] 69% | inhibition [2] 71% | growth inhibition [4] 93%

O=C(Nc1cccnc1)c1cc(-c2cccnc2)nc2ccc(Br)cc12
inactive: inhibition [2] 9% | inhibition [3] 1% | outcome [5] | outcome [6] | outcome [7] | outcome [8]
active: growth inhibition [1] 60% | growth inhibition [4] 99%

Cc1ccc(NC(=O)c2cccc(C#N)c2)cc1-c1ccc(C(=O)Nc2ccncc2)cc1
inactive: inhibition [2] 38% | inhibition [3] -1% | outcome [5] | outcome [6] | outcome [7] | outcome [8]
active: growth inhibition [1] 64% | growth inhibition [4] 94%

COc1ccccc1N1CCN(Cc2c(NC(C)=O)sc(C)c2C)CC1
inactive: inhibition [2] 9% | inhibition [3] 3% | outcome [5] | outcome [6] | outcome [7] | outcome [8]
active: growth inhibition [1] 80% | growth inhibition [4] 95%

CCN(CC)CCOc1ccc(C(O)(C#CC(O)(c2ccccc2)c2ccc(OCCN(CC)CC)cc2)c2ccccc2)cc1 (stereo not given)
active: growth inhibition [1] 99% | inhibition [2] 81% | growth inhibition [4] 99%
inactive: inhibition [3] 4% | outcome [5] | outcome [6] | outcome [7] | outcome [8]

Cc1c(CN2CCCCC2)cccc1OCCCNc1nc(NCCc2ccc(O)cc2)nc(N2CCNCC2)n1
active: growth inhibition [4] 101%
inactive: growth inhibition [1] 23% | inhibition [2] 26% | inhibition [3] 3% | outcome [5] | outcome [6] | outcome [7] | outcome [8]

Cc1ccc(-c2[nH]n3c(=O)c4c(nc3c2C)CCCC4)cc1
inactive: inhibition [2] 16% | inhibition [3] -1% | outcome [5] | outcome [6] | outcome [7] | outcome [8]
active: growth inhibition [1] 87% | growth inhibition [4] 97%

c1ccc(-c2cccc(-c3ccccn3)n2)nc1
inactive: inhibition [2] 45% | inhibition [3] -1% | outcome [5] | outcome [6] | outcome [7] | outcome [8]
active: growth inhibition [1] 99% | growth inhibition [4] 98%

Clc1ccc(OCc2ccccc2)c(-c2nc(-c3nc4ccc(Cl)cc4[nH]3)cs2)c1
inactive: inhibition [2] -9% | inhibition [3] -3% | outcome [5] | outcome [6] | outcome [7] | outcome [8]
active: growth inhibition [1] 60% | growth inhibition [4] 99%

Cc1cccc2[nH]c(-c3ccc(-c4ccc(CN5CCC(C(N)=O)CC5)cc4)s3)nc12
active: growth inhibition [1] 51% | growth inhibition [4] 97%
inactive: inhibition [2] 4% | inhibition [3] 8% | outcome [5] | outcome [6] | outcome [7] | outcome [8]

COc1ccc2nccc([C@@H](O)CN3CCC(NC(=O)/C=C/c4cc(F)cc(Br)c4)CC3)c2c1
active: growth inhibition [1] 50% | growth inhibition [4] 95%
inactive: inhibition [2] 24% | inhibition [3] 7% | outcome [5] | outcome [6] | outcome [7] | outcome [8]
